Source: PubChem BioAssay (NCATS)
Results filed as inconclusive are left out. A number with no mark means an inactive call. Active and inactive are the calls of the source. The call rests on the fitted dose curve; in most records, active means well fitted inhibition curve with a large enough effect; inconclusive means small, poorly fitted or top-dose-only effect; inactive means flat fitted curve, though single readings scatter.

Test system: CP201
Experiment: qHTS profiling for inhibitors of Plasmodium falciparum proliferation (AID 504749); further: nearly all actives have a fitted effect of over 60% in size;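 on activity, negative = inhibition: 0% = DMSO vehicle and full inhibition = artemisinin control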
Conditions: P. falciparum in erythrocytes, SYBR Green DNA, 72 h; series mostly up to 28.7 µM; activity, negative = inhibition: at the top concentration
Method in brief: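 Fluorescence of SYBR Green-bound parasite DNA, read at 485/535 nm, served as the growth measure. Infected erythrocytes were cultured with compound 72 h; artemisinin (0.29 uM) and DMSO wells defined the normalization range.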
Potency means the concentration at half of the fitted maximal effect.

Row | Compound | activity, negative = inhibition | Potency
1 | Cc1cc(C(C)(C)C)cc(C)c1CC1=NCCN1 | -7.12% [at 12.8 µM] | –
2 | OCCN1CCN(CCCN2c3ccccc3Sc3ccc(C(F)(F)F)cc32)CC1 | – | 8.49 µM (active)
3 | O=c1c(-c2ccc(O)cc2)coc2cc(O)cc(O)c12 | -9.95% | –
4 | CC[N+](CC)(CC)CCOc1cccc(OCC[N+](CC)(CC)CC)c1OCC[N+](CC)(CC)CC | -2.92% | –
5 | CC(C)NCC(O)c1ccc(O)c(O)c1 (stereo not drawn) | 1.2% | –
6 | Nc1c2c(nc3ccccc13)CCCC2 | -21.4% | –
7 | CN(Cc1cnc2nc(N)nc(N)c2n1)c1ccc(C(=O)N[C@@H](CCC(=O)O)C(=O)O)cc1 | -5.92% | –
8 | Cc1ccc(C(=O)Nc2ccc(S(=O)(=O)O)c3cc(S(=O)(=O)O)cc(S(=O)(=O)O)c23)cc1NC(=O)c1cccc(NC(=O)Nc2cccc(C(=O)Nc3cc(C(=O)Nc4ccc(S(=O)(=O)O)c5cc(S(=O)(=O)O)cc(S(=O)(=O)O)c45)ccc3C)c2)c1 | -14.7% | –
9 | CN(C)C(=N)N=C(N)N | -7.45% [at 12.8 µM] | –
10 | CN(C)CCCN1c2ccccc2CCc2ccc(Cl)cc21 | -9.08% | –
11 | O=C(c1ccc(OCCN2CCCCC2)cc1)c1c(-c2ccc(O)cc2)sc2cc(O)ccc12 | – | 9.53 µM (active)
12 | CC(C)NCC(O)COc1ccc(CCOCC2CC2)cc1 (stereo not drawn) | -3.31% | –
13 | COC(=O)Nc1nc2ccc(C(=O)c3cccs3)cc2[nH]1 | -3.28% | –
14 | Clc1ccc2nsnc2c1NC1=NCCN1 | -5.12% | –
15 | CC12CC3CC(C)(C1)CC(N)(C3)C2 | -0.871% | –
16 | O=C(c1ccc(F)cc1)C1CCN(CCn2c(=O)[nH]c3ccccc3c2=O)CC1 | 0.509% | –
17 | Cc1cnc(C(=O)NCCc2ccc(S(=O)(=O)NC(=O)NC3CCCCC3)cc2)cn1 | -2.35% | –
18 | Clc1ccc2c(c1)C(N1CCNCC1)=Nc1ccccc1O2 | -2.9% | –
19 | C[C@](N)(Cc1ccc(O)c(O)c1)C(=O)O | -4.27% | –
20 | NCCc1cnc[nH]1 | -2.98% | –
21 | CN(C)CCOC(c1ccccc1)c1ccccc1 | 7.6% | –
22 | CNCCCC12CCC(c3ccccc31)c1ccccc12 | -16% | –
23 | CCC1(c2ccccc2)C(=O)NCNC1=O | -1.65% | –
24 | CC#C[C@]1(O)CC[C@H]2[C@@H]3CCC4=CC(=O)CCC4=C3[C@@H](c3ccc(N(C)C)cc3)C[C@@]21C | – | 15.1 µM (active)
25 | COc1ccccc1OCCNCC(O)COc1cccc2[nH]c3ccccc3c12 (stereo not drawn) | -11.5% | –
26 | CC(COc1ccccc1)N(CCCl)Cc1ccccc1 (stereo not drawn) | -8.27% | –
27 | COc1ccc(CCN(C)CCCC(C#N)(c2ccc(OC)c(OC)c2)C(C)C)cc1OC (stereo not drawn) | -1.09% | –
28 | O=C1c2c(O)ccc(O)c2C(=O)c2c(NCCNCCO)ccc(NCCNCCO)c21 | – | 6.42 µM (active)
